Assay [1] in a line: inhibitors of TNFa-induced NFkB p65 translocation, primary screen, imaging, HUVEC, MLSMR starter and 10KST1 sets (AID 438;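 active means inhibition above 20% together with a positive visual image hit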;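 further: compound added about 3h40 before a 20 min TNFalpha stimulation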;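 on inhibition: signal is the nuclear over cytoplasmic p65 intensity ratio per well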). As to conditions: HUVEC TNFa-induced p65 nuclear translocation; cell count: measured here: nuclei count (cytotoxicity indicator), at 2.08 µM; inhibition: at 2 µM, stronger effect = higher value, 0% TNFa-plus-vehicle, 100% no-TNFa wells.
Assay [2] can be described thus: inhibitors of mutant huntingtin aggregation, primary screen, imaging, exon1htt(103Q)mCFP cells, high-content imaging (AID 483).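 Further: compound exposure lasted 3 days before fixation.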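 On nuclei count: percent of the per-plate median nuclei count of sample wells.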 As to conditions: exon1htt(103Q)mCFP cell line, aggregate imaging, at 2 µM; inhibition of aggregation: stronger effect = higher value; nuclei count: measured here: cell count, toxicity.
Assay [3] in a line: inhibitors of E-selectin induction by TNFa, primary screen, imaging, HUVEC, immunofluorescence, MLSMR starter and 10KST1 sets (AID 487;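 active means visually confirmed hit in the image check and inhibition above 20%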;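 on inhibition: signal is fraction of cell area covered by stained E-selectin grains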;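 on nuclei count: 100% = median nuclei count of all wells on the same plate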). Particulars: HUVEC TNFalpha-induced E-selectin immunofluorescence imaging, at 2 µM; inhibition: stronger effect = higher value; nuclei count: measured here: cell number, toxicity.
Assay [4] has as its target Voltage-gated potassium channel subunit beta-2 (Rattus norvegicus) (UniProt P62483). Nature of the assay: KvBeta enzyme negative modulators, primary screen, biochemical, NADPH fluorescence (AID 622;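 active means fluorescence slope higher than the sample average by over 3 SD, cut at about -0.22 in these data, passing the limit was not always enough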;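 further: slope of raw intensity against log time taken from 70 to 1610 s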). Particulars: recombinant KvBeta, 4-cyanobenzaldehyde reduction, at 10 µM, stronger effect = higher value.
For assay [5] the target is unchanged. Nature of the assay: KvBeta positive modulators, primary screen, biochemical, NADPH fluorescence (AID 623;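 active means NADPH fluorescence slope more negative than the mean of all samples by about 3 SD, 99.7% confidence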;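 further: fluorescence intensity change per second fitted from 20 to 320 s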). As to conditions: Recombinant KvBeta, NADPH fluorescence decrease slope, 10 min; at 10 µM; stronger effect = lower value.
Assay [6] concerns the target Alpha-2C adrenergic receptor (Homo sapiens) (UniProt P18825). Nature of the assay: modulators of alpha2C/GIRK thallium flux, primary screen, cell-based, HEK293 alpha2C/GIRK1/2 (AID 624;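 active means fluorescence slope after compound addition differing from the mean of all screened samples at 99.7% confidence, in either direction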;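 further: slope of fluorescence ratio to pre-addition baseline per second over 15 to 24 s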). As to conditions: thallium flux BTC fluorescence, at 10 µM, actives lie on both sides.
Assay [7] can be described thus: inhibitors of Sendai virus-induced IRF3 signaling, primary screen, TLR/RLR signaling modifier project, cell-based, Sendai virus stimulus, luciferase, 10K MLSCN set (AID 602276;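 active means inhibition at or above 50% at 10 µM; inactive means inhibition below 50%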;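 further: firefly luciferase from ISG56 promoter only with Renilla not read in this screen; 0% = Sendai virus plus DMSO and 100% = medium plus DMSO without virus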). As to conditions: HEK293 RL24 IRF3 luciferase reporter, at 10 µM, stronger effect = higher value.
Assay [8] in a line: inhibitors of poly I:C-induced TLR3 signaling, primary screen, cell-based, poly I:C stimulus, luciferase, 10K MLSCN set (AID 602277;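 active means inhibition of the reporter signal at or above 50%; inactive means inhibition below 50%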). As to conditions: HEK293-TLR3 RL24 IRF3 luciferase reporter, at 10 µM, stronger effect = higher value.

Calls of active or inactive are those of the source.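 How the source made its calls, unless noted: active means visual image review flags a hit and inhibition of aggregation exceeds 20%; inconclusive means visual hit but inhibition at or below 20%; inactive means no hit on visual image review.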

Alpha-2C adrenergic receptor (Homo sapiens), sequence (P18825 whole entry, looked up): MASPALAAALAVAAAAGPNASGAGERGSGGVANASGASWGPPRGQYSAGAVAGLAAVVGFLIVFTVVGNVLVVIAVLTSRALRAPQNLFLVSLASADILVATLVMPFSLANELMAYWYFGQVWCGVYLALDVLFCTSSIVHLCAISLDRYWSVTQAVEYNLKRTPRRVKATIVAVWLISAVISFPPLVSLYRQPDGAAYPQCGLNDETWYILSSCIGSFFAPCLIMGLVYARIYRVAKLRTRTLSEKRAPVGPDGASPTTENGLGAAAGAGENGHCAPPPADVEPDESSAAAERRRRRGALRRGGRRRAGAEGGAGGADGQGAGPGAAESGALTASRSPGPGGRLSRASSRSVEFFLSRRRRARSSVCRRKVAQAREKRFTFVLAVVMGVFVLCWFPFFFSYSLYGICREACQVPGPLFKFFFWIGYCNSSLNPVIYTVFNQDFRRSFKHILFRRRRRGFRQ
Voltage-gated potassium channel subunit beta-2 (Rattus norvegicus), sequence (P62483 whole entry, looked up): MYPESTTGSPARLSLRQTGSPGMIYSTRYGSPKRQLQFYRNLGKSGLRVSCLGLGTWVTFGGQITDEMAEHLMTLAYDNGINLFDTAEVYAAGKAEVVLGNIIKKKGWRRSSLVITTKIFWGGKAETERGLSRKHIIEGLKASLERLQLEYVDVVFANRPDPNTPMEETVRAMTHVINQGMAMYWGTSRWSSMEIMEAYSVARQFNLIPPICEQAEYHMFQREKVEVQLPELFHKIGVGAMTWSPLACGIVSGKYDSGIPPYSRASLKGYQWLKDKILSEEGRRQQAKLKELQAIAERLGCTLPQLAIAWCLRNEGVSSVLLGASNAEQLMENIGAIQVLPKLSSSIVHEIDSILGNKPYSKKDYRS

As to `Cn1c(=O)[nH]c(=O)c2c1nc(N1CCc3ccccc3C1)n2CCSc1nc2ccccc2s1`, the cell count in assay [1] turned out to be 404. Besides, the inhibition in assay [1] is 4.7% (inactive); in assay [3], -34.8% (inactive); in assay [7] it was 19.3% (inactive); in assay [8] it was 23% (inactive). The inhibition of aggregation in assay [2] is 4.4% (inactive). Besides, the nuclei count in assay [2] is 105%; in assay [3], 118%. Moreover, in assay [4], the fluorescence slope is -0.502 (inactive). Moreover, the NADPH fluorescence slope in assay [5] is -4.2e-05 (inactive). Further, the slope in assay [6] was 0.00385 (inactive).
Take `CCOc1cc(NC(=O)c2ccco2)c(OCC)cc1NC(=O)COc1ccccc1C`: in assay [1], the cell count was 388. Further, the inhibition was 0% (inactive) in assay [1], -74.7% (inactive) in assay [3], -1.87% (inactive) in assay [7] and -75.9% (inactive) in assay [8]. Further, the inhibition of aggregation in assay [2] was -11.9% (inactive). In addition, the nuclei count in assay [2] is 107%; in assay [3] it was 129%. Moreover, the fluorescence slope in assay [4] was -0.00358 (active). For the same molecule, the NADPH fluorescence slope in assay [5] was 3.9e-06 (inactive). For the same molecule, in assay [6], the slope is 0.00663 (inactive).
As to `COC(=O)C1CCN(C(=O)CN2C(=O)NC(CCc3ccccc3)C2=O)CC1` (stereo not drawn), the cell count in assay [1] is 552. The inhibition was -9.6% (inactive) in assay [1], -16.4% (inactive) in assay [3], -17.8% (inactive) in assay [7] and -13.6% (inactive) in assay [8]. For the same molecule, the inhibition of aggregation in assay [2] is -7.5% (inactive). Besides, the nuclei count was 95.7% in assay [2] and 110% in assay [3]. For the same molecule, the fluorescence slope in assay [4] was -0.542 (inactive). In assay [5], the NADPH fluorescence slope was -2.6e-05 (inactive). Besides, in assay [6], the slope is 0.00516 (inactive).
On to `CCCCn1c(SCC(=O)Nc2ccc(OC)cc2)nc2ccc(N3CCOCC3)cc2c1=O`, for which the cell count in assay [1] came to 508. The inhibition was -0.6% (inactive) in assay [1], -3.4% (inactive) in assay [3], 11.2% (inactive) in assay [7] and 13.1% (inactive) in assay [8]. Besides, the inhibition of aggregation in assay [2] was 20.8% (inactive). Besides, the nuclei count turned out to be 44.4% in assay [2] and 103% in assay [3]. The fluorescence slope in assay [4] is -0.407 (inactive). The NADPH fluorescence slope in assay [5] was 6.3e-06 (inactive). For the same molecule, the slope in assay [6] was 0.00425 (inactive).
In the case of `CCOC(=O)c1nnc2cc(-c3ccc(Br)cc3)nn2c1C`, the cell count in assay [1] turned out to be 606. Further, the inhibition in assay [1] is -1.7% (inactive); in assay [3] it was -89.5% (inactive); in assay [7], -72.6% (inactive); in assay [8], -129% (inactive). For the same molecule, in assay [2], the inhibition of aggregation is -4.4% (inactive). The figures for the nuclei count in assay [2] and in assay [3] were 98.8% and 105%, respectively. Besides, the fluorescence slope in assay [4] is -0.558 (inactive). The NADPH fluorescence slope in assay [5] is -6.5e-06 (inactive). Moreover, in assay [6], the slope is 0.006 (inactive).
For `Oc1cccc(Nc2nc(NCC3CCCO3)c3ccccc3n2)c1` (stereo not drawn), the cell count in assay [1] came out at 555. Further, the inhibition in assay [1] is -70.4% (inactive); in assay [3], -47.9% (inactive); in assay [7] it was 14.4% (inactive); in assay [8], -32.6% (inactive). Moreover, the inhibition of aggregation in assay [2] is -4.4% (inactive). Besides, the nuclei count in assay [2] turned out to be 95.5%; in assay [3], 104%. The fluorescence slope in assay [4] was -0.612 (inactive). The NADPH fluorescence slope in assay [5] is 2.9e-05 (inactive). For the same molecule, in assay [6], the slope was 0.00401 (inactive).
Turning to `O=C1C2C3C=CC(C3)C2C(=O)N1Cc1ccccc1` (stereo not drawn), the cell count in assay [1] is 480. Besides, the inhibition is -9.2% (inactive) in assay [1], 40.2% (inactive) in assay [3], -1.99% (inactive) in assay [7] and -2.25% (inactive) in assay [8]. Also, in assay [2], the inhibition of aggregation was -2.3% (inactive). Further, the nuclei count was 102% in assay [2] and 74.3% in assay [3]. Moreover, in assay [4], the fluorescence slope was -0.618 (inactive). In assay [5], the NADPH fluorescence slope is -6.1e-05 (inactive). For the same molecule, the slope in assay [6] was 0.00345 (inactive).
Regarding `COc1ccccc1N(C)S(=O)(=O)c1ccc(C(=O)NC2=NCCS2)cc1`, the cell count in assay [1] came out at 458. Further, the inhibition in assay [1] is 10.9% (inactive); in assay [3], -38% (inactive); in assay [7] it was 2.13% (inactive); in assay [8], 12% (inactive). Also, the inhibition of aggregation in assay [2] was 9.8% (inactive). Besides, the nuclei count in assay [2] worked out at 95.4%; in assay [3], 110%. The fluorescence slope in assay [4] is -0.598 (inactive). The NADPH fluorescence slope in assay [5] is -2.8e-05 (inactive). Besides, in assay [6], the slope was 0.00655 (inactive).
As to `Cn1cccc1Cc1nnc(SCC(=O)Nc2ccccc2F)n1CCc1ccccc1`, in assay [1], the cell count was determined as 614. The inhibition was -7.4% (inactive) in assay [1], -52.6% (inactive) in assay [3], 3.46% (inactive) in assay [7] and 10.1% (inactive) in assay [8]. Further, the inhibition of aggregation in assay [2] was 7.5% (inactive). Besides, the nuclei count was 92.6% in assay [2] and 103% in assay [3]. Further, the fluorescence slope in assay [4] was -0.619 (inactive). For the same molecule, the NADPH fluorescence slope in assay [5] is 1.5e-05 (inactive). Besides, the slope in assay [6] was 0.00629 (inactive).
`CSc1cccc(NC(=O)CN(C)S(=O)(=O)c2ccccc2)c1`: in assay [1], the cell count turned out to be 407. For the same molecule, the inhibition in assay [1] is 4.6% (inactive); in assay [3] it was -183% (inactive); in assay [7], 6.98% (inactive); in assay [8], -6.52% (inactive). In addition, in assay [2], the inhibition of aggregation was -0.4% (inactive). The results for the nuclei count in assay [2] and in assay [3] were 103% and 111%, respectively. For the same molecule, the fluorescence slope in assay [4] is -0.406 (inactive). In assay [5], the NADPH fluorescence slope is -3.2e-05 (inactive). In assay [6], the slope was 0.00611 (inactive).
For the molecule `CC(=O)N1CCc2c(sc(NC(=O)c3ccc(S(=O)(=O)N(C)C)cc3)c2C#N)C1`, the cell count in assay [1] was determined as 660. For the same molecule, the inhibition in assay [1] is -0.8% (inactive); in assay [3], 7.9% (inactive); in assay [7] it was -4.77% (inactive); in assay [8], 22.6% (inactive). Also, in assay [2], the inhibition of aggregation is 18.5% (inactive). Besides, the nuclei count in assay [2] is 87.4%; in assay [3], 93%. The fluorescence slope in assay [4] is -0.52 (inactive). For the same molecule, the NADPH fluorescence slope in assay [5] was -3.5e-05 (inactive). In addition, the slope in assay [6] was 0.0064 (inactive).
Regarding `CCCNC(=O)C1CC(=O)N(c2ccc(OCC(=O)Nc3cc(C)cc(C)c3)cc2)C1` (stereo not drawn), the cell count in assay [1] turned out to be 591. Also, the inhibition was -6.2% (inactive) in assay [1], -6.3% (inactive) in assay [3], -3.19% (inactive) in assay [7] and 27.9% (inactive) in assay [8]. For the same molecule, the inhibition of aggregation in assay [2] was -2.7% (inactive). Besides, the nuclei count amounted to 104% in assay [2] and 114% in assay [3]. In addition, the fluorescence slope in assay [4] was -0.562 (inactive). The NADPH fluorescence slope in assay [5] is -4e-05 (inactive). The slope in assay [6] is 0.00634 (inactive).
Turning to `O=C(Nc1cccc(Cl)c1)N1CCN(c2ncccn2)CC1`, in assay [1], the cell count was 334. For the same molecule, the inhibition in assay [1] was 2% (inactive); in assay [3] it was 19.1% (inactive); in assay [7] it was -23.1% (inactive); in assay [8] it was -47% (inactive). Besides, the inhibition of aggregation in assay [2] is 21% (inactive). The nuclei count is 94.1% in assay [2] and 84.8% in assay [3]. In addition, the fluorescence slope in assay [4] is -0.53 (inactive). The NADPH fluorescence slope in assay [5] is 4.6e-05 (inactive). For the same molecule, the slope in assay [6] was 0.00446 (inactive).

Source of the values: PubChem BioAssay.
